This is an account of results in PubChem BioAssay (Tox21).

Assay [1] in a line: A CellTox Green Cytotoxicity Assay to monitor cytotoxicity in HEK293 cells - 32 hour (AID 1224881). Further: nearly all actives have a fitted effect of over 40% in size. The procedure, abridged: (§1)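 Tox21 screen in HEK293: membrane-impermeant cyanine dye fluoresces on binding dead-cell DNA; compound pinned 5 h post-seeding, plates held at 37 C, signal read repeatedly through 40 h.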
The nature of assay [2]: A CellTox Green Cytotoxicity Assay to monitor cytotoxicity in HepG2 cells - 0 hour (AID 1224882). Further: nearly all actives have a fitted effect of over 35% in size. The procedure, abridged: (§2)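 Measurements at 0, 8, 16, 24, 32 and 40 h of treatment captured CellTox Green fluorescence in HepG2 cells that had been co-plated with reagent and preincubated 5 h at 37 C/5% CO2.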
Assay [3] is described as follows: A CellTox Green Cytotoxicity Assay to monitor cytotoxicity in HepG2 cells - 32 hour (AID 1224883). Further: nearly all actives have a fitted effect of over 50% in size. The procedure, abridged:
as §2

The nature of assay [4]: A CellTox Green Cytotoxicity Assay to monitor cytotoxicity in HEK293 cells - 8 hour (AID 1224884). Further: nearly all actives have a fitted effect of over 35% in size. The procedure, abridged:
as §1

Assay [5] can be described thus: qHTS RealTime-Glo MT Cell Viability Assay in HepG2 cells - 16 hour (AID 1224885). Further: nearly all actives have a fitted effect of over 50% in size. The procedure, abridged: (§3)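 HepG2 cells (600/well) were dispensed with RealTime-Glo reagents, incubated 5 h at 37 °C, then treated with compounds in DMSO for up to 40 h. Nonlytic NanoLuc luminescence reflecting viable cells was read at each stated time point.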
(In general: In qHTS, concentration-response curves come from the screen itself.)

Assay [6] is described as follows: qHTS RealTime-Glo MT Cell Viability Assay in HEK293 cells - 8 hour (AID 1224887). Further: top concentration of the series differs between compounds; nearly all actives have a fitted effect of over 50% in size. The procedure, abridged:
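HEK293 + NanoLuc + prosubstrate, 600 cells/well; 5 h, 37 C/5% CO2; compound 23 nL in DMSO by pintool; 37 C; luminescence read at 0, 8, 16, 24, 32 and 40 h time points.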

Assay [7] can be described thus: A CellTox Green Cytotoxicity Assay to monitor cytotoxicity in HEK293 cells - 16 hour (AID 1224888). Further: nearly all actives have a fitted effect of over 35% in size. The method in brief: as §1
A short description of assay [8]: qHTS RealTime-Glo MT Cell Viability Assay in HepG2 cells - 0 hour (AID 1224889). Further: nearly all actives have a fitted effect of over 50% in size. Further: potency means the concentration at half of the fitted maximal effect. The procedure, abridged: as §3
The nature of assay [9]: A CellTox Green Cytotoxicity Assay to monitor cytotoxicity in HepG2 cells - 8 hour (AID 1224890). Further: nearly all actives have a fitted effect of over 45% in size. The method in brief:
as §2

Assay [10] can be described thus: qHTS assay to identify small molecule antagonists of the estrogen receptor alpha (ER-alpha) signaling pathway using the BG1 cell line in the presence of 0.1 nM 17-beta-estradiol - cell viability counter screen (AID 1259241). Further: nearly all actives have a fitted effect of over 40% in size. The procedure, abridged:
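Estradiol-stimulated (0.1 nM) VM7Luc4E2 cells exposed to compounds 22 hr; viability measured by fluorescence of cleaved CellTiter-Fluor substrate after 30 min.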

The nature of assay [11]: qHTS assay to identify small molecule antagonists of the androgen receptor (AR) signaling pathway using the MDA cell line in the presence of 0.5 nM R1881 - cell viability counter screen (AID 1259242). Further: nearly all actives have a fitted effect of over 45% in size. The procedure, abridged: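 Concentration-response screen of compounds for toxicity in MDA-kb2 reporter cells: 16 hr at 37C with 0.5 nM R1881, endpoint live-cell protease fluorescence measured in the reporter wells.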

Assay [12] can be described thus: qHTS assay to identify small molecule HDAC inhibitors (AID 1259364).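 Further: wild-type HCT-116 cells with endogenous class I/II HDAC activity; top concentration of the series differs between compounds; nearly all actives have a fitted effect of over 45% in size.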 The procedure, abridged: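 Screening used wild-type human colon HCT-116 cells incubated overnight, dosed with compounds for 2 hours, and assayed with a homogeneous luminogenic HDAC I/II reagent for 30 minutes at room temperature.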
A short description of assay [13]: qHTS assay to identify small molecule HDAC inhibitors - cell viability counter screen (AID 1259365). The procedure, abridged: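 After overnight seeding at 1,500 cells per well, wild-type HCT-116 cultures took up compounds in DMSO for 2hr at 37 C. Viable cell content came from luminescence with CellTiter-Glo.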
Assay [14] can be described thus: qHTS assay to identify small molecule agonists of the sonic hedgehog signaling (Shh) pathway - cell viability counter screen (AID 1259366). Further: nearly all actives have a fitted effect of over 50% in size. The procedure, abridged: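 Same-well cytotoxicity read. Gli1-Luc reporter 3T3 cells; compounds 24hr, 37C/5% CO2; CellTiter-Fluor fluorescence.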
A short description of assay [15]: qHTS assay to identify small molecule antagonists of the sonic hedgehog signaling (Shh) pathway - cell viability counter screen (AID 1259367). Further: nearly all actives have a fitted effect of over 55% in size. The method in brief:
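Tox21 library chemicals were tested on a Gli1-Luc NIH/3T3 clone (2,000 cells/well) stimulated by conditioned medium; viability was quantified as fluorescence from CellTiter-Fluor reagent added at 23 hr.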

The nature of assay [16]: qHTS assay to identify small molecule agonists of the sonic hedgehog signaling (Shh) pathway (AID 1259368; calls by dose curve;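 further: NIH/3T3-derived 3T3Gli1-Luc cells carrying a stable Gli1-driven firefly luciferase reporter; series mostly up to about 92 µM; nearly all actives have a fitted effect of over 15% in size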). The method in brief: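 Hedgehog pathway agonism scored by increased firefly luciferase luminescence in 3T3Gli1-Luc cells treated 24 hr at 37 C; detection used a 30 min room-temperature reagent incubation.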
For assay [17], the target named is Estrogen receptor (Homo sapiens) (UniProt P03372). The experiment in a line: qHTS assay to identify small molecule antagonists of the estrogen receptor alpha (ER-alpha) signaling pathway using the BG1 cell line in the presence of 0.1 nM 17-beta-estradiol (AID 1259244). Further: nearly all actives have a fitted effect of over 50% in size. The method in brief:
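Compounds were tested against 0.1 nM (final) 17beta-estradiol in VM7Luc4E2 cells, which express full-length ER-alpha and an ERE-luciferase reporter; luminescence was recorded following 22 h exposure.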

A number with no mark means an inactive call. Results filed as inconclusive are left out. Active and inactive are the calls of the source. Unless noted, the call rests on the fitted dose curve; in most records, active means well fitted curve in the direction sought with a large enough effect in the repeat runs; inconclusive means weak or mixed curves; inactive means no such curve, though single readings can be large; an effect the other way counts as inactive or inconclusive.
On the % scale 0 is the no-effect control and ±100 the full control effect.

Sequence of Estrogen receptor (Homo sapiens) (P03372 whole entry, looked up): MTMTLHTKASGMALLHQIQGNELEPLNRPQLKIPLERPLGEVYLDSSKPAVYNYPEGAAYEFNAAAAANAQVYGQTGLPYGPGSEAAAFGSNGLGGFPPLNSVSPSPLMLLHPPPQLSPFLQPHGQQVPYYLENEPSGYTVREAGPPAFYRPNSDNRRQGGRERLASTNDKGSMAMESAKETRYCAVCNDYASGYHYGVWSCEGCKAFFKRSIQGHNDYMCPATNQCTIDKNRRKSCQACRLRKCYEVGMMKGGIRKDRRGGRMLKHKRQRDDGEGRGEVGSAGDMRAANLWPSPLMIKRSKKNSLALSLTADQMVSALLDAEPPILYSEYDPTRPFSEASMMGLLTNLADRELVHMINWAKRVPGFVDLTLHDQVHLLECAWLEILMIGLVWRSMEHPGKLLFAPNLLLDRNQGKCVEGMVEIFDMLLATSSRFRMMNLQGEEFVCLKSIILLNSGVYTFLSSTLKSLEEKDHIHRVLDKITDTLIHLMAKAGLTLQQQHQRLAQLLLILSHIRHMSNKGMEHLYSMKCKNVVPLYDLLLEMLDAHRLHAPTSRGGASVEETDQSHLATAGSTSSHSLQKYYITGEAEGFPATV

For the compound `CC(C)CC(C)(N)C#N` (stereo not given), the compound was called inactive in [1], in assay [4], in assay [5], in [7], in assay [9] and in assay [10]. Moreover, the outcome in assay [11], in assay [13] and in assay [16] was inactive. In addition, the Potency result in [2], in [3], in assay [6], in assay [8], in assay [12] and in assay [14] was “inactive” in each case. Also, the Potency entry in assay [15] is “inactive”.

For the compound `CCOC(=O)c1ccccc1`, the compound was classed as inactive in assay [1], in assay [4], in [5], in assay [7], in assay [9] and in assay [10]. Also, the outcome in assay [11], in [17], in assay [13] and in assay [16] was inactive. In addition, the Potency entry in [2], in [3], in assay [6], in assay [8], in assay [12] and in assay [14] was “inactive” in each case. Also, in assay [15], the Potency entry is “inactive”.

Consider `Cc1cc(C)c(N=Nc2c(O)c(S(=O)(=O)O)cc3cc(S(=O)(=O)O)ccc23)cc1C`, for which the cytotoxicity increase is 10.2% [at 6.97 µM] in [1], -2.71% [at 6.97 µM] in assay [3], 0% [at 6.97 µM] in [4] and 3.92% [at 6.97 µM] in assay [9]. In addition, the cytotoxicity in [2] is 2.93% [at 6.97 µM]. Besides, the activity change, negative = cytotoxic in assay [5] is 0.476% [at 6.97 µM]. For the same compound, the activity change in assay [7] is 15.4% [at 6.97 µM]; in assay [16], -1.73% [at 8.39 µM]. Also, the values for the activity change, negative = cytotoxicity in [8] and in assay [10] were 4.39% [at 6.97 µM] and -12.4% [at 8.39 µM], respectively. Further, the viability change, negative = cytotoxic was -3.59% [at 8.39 µM] in assay [11], -2.37% [at 8.39 µM] in assay [14] and -9.99% [at 8.39 µM] in assay [15]. Besides, the figures for the activity change, negative = inhibition in assay [17] and in assay [12] were -1.05% [at 8.39 µM] and -2.59% [at 8.39 µM], respectively.

On to `CCCC(=O)O[C@]1(C(=O)CC)CC[C@H]2[C@@H]3CCC4=CC(=O)CC[C@]4(C)[C@H]3[C@@H](O)C[C@@]21C`, for which the outcome in assay [1], in assay [4], in assay [5], in [7], in [9] and in [10] was inactive. The result in assay [11], in assay [17], in assay [13] and in assay [16] was inactive. Further, the Potency entry in [2], in assay [3], in assay [6], in assay [12], in assay [14] and in assay [15] was “inactive” throughout. Moreover, in [8], the Potency is 1690 nM (active).

As for `CN1C(C)(C)CC(O)CC1(C)C`, the compound was called inactive in assay [1], in assay [4], in assay [5], in assay [7], in [9] and in assay [10]. Moreover, the result in assay [11], in [17], in [13] and in assay [16] was inactive. Moreover, the Potency entry in assay [2], in assay [3], in [6], in assay [8], in assay [12] and in assay [14] was “inactive” throughout. The Potency result in assay [15] was “inactive”.

As for `CCCC[N+](C)(CCCC)CCCC`, the compound was called inactive in assay [1], in [4], in assay [5], in [7], in assay [9] and in [11]. The result in assay [17], in assay [13] and in [16] was inactive. The Potency result in assay [2], in assay [3], in [6], in assay [8], in assay [12] and in assay [14] was “inactive” throughout. For the same compound, the Potency entry in assay [15] is “inactive”.

On to `CC(C)(C)C(=O)c1ccccc1`, for which the result in assay [1], in [4], in assay [5], in [7], in [9] and in assay [10] was inactive. For the same compound, the result in [11], in [17], in assay [13] and in assay [16] was inactive. Further, the Potency result in assay [2], in [3], in assay [6], in [8], in assay [12] and in [14] was “inactive” in each case. In assay [15], the Potency entry is “inactive”.
